NALP1 yeast inh: blocks the NALP1 inflammasome reconstituted in yeast. 280,000 tested, 0.61% active. AID 2071. inhibition, % at 10 µM. S. cerevisiae NALP1/ASC/caspase-1 growth, X-gal OD620, 72 h; in the data active = inhibition mostly above about 24%, no sharp cut-off; inactive = mostly below about 32%
V-ATPase pH: regulators of yeast V-ATPase proton transport; S. cerevisiae, pHLuorin cytosolic pH fluorescence; response, % at 10 µM; AID 504577; 350,000 tested, 0.37% active; in the data active = response mostly above about 7.3%, no sharp cut-off; inactive = mostly below about 5.4%; also: actives read high
Yeast superoxide: lowers age-related superoxide in aged yeast cells. 330,000 tested, 0.18% active. AID 2690. superoxide response (% of plate mean), % at 10 µM. S. cerevisiae aged cells, superoxide DHE fluorescence; stronger effect = lower value;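 active = superoxide response under a set limit, about three screen SD below normal, cut at about 65% in these data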;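 also: yeast aged for seven days with compound at 30 °C before DHE staining; 100% = average MFI of all compound-treated wells on the plate with controls excluded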
PERK inh: inhibitors of human PERK kinase. Q9NZJ5. CHO PERK-DD fusion, SEAP luminescence translation reporter. inhibition, % at 5.6 µM. 220,000 tested, 0.17% active;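 active = inhibition above the mean inhibition of all tested compounds plus 3 SD, set separately per screening campaign, cut at about 2.9% in these data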;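 also: PERK kinase domain activated by AP20187 dimerizer at 100 nM; 0% = DMSO with dimerizer and 100% = rapamycin at 8.4 µM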
NALP3 yeast inh: NALP3 inhibition in yeast. Yeast reconstituted NLRP3/ASC/caspase-1, beta-gal luminescence, 24 h. inhibition, % at 10 µM. 330,000 tested, 0.39% active;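 active = inhibition of 50% or more; inactive = inhibition below 50%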;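 also: plate controls were induced DMSO wells for no effect and uninduced yeast grown without galactose for full effect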
Rce1 inh: yeast Ras-converting enzyme inhibition; Q03530; yeast membranes, quenched prenylated peptide cleavage fluorescence; calls only; 290,000 tested, 0.27% active; AID 2563;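 active = fall in fluorescence gain of 50% or more versus controls, with final raw signal at or below 3038400; inconclusive = same 50% fall but final raw signal above 3038400; inactive = fall in fluorescence gain under 50%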;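 also: plate controls were neutral control wells for no effect and wells lacking membranes for full effect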
Target sequence (Q03530 whole entry, looked up): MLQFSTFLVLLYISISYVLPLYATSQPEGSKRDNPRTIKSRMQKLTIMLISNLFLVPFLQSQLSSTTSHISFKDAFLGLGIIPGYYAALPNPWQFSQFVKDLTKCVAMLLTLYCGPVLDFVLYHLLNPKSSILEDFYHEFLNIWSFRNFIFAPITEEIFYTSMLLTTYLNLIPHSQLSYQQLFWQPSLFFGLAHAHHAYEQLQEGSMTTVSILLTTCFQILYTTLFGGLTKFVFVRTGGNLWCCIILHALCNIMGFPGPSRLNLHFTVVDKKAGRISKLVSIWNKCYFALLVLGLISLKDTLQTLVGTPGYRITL
Starred values were filed as active, the others as inactive; i = inactive; ? = inconclusive; / = no result given; + = active, no number. An excerpt weighted towards active compounds, which were near 1.6% of everything screened.

SMILES | NALP1 yeast inh | V-ATPase pH | Yeast superoxide | PERK inh | NALP3 yeast inh | Rce1 inh
Clc1ccc(-n2cnc3c(Cl)ncnc32)cc1Cl | / | 1.9 | / | / | / | /
Cc1ccc(-n2c3c(c(=O)[nH]c2=S)C(C(F)(F)F)(C(F)(F)F)NC(=O)N3)cc1 | 41.2* | -5.8 | 120.9 | -0.7 | 8.2 | i
CCOc1ccc(CNC(=O)CCS(=O)(=O)Cc2ccccc2C)cc1OC | 9.5 | -1.2 | 95.5 | 0.7 | 5.6 | i
CCCCNC(=O)c1cc(-c2ccc(OC)c(OC)c2)on1 | 42.9* | 0.7 | 78.8 | 0.2 | 17.9 | i
O=C(NCCOc1ccc(F)cc1)C1CCC(=O)N(Cc2ccc(Cl)cc2)C1 (stereo unspecified) | / | -1.8 | / | / | / | /
Cc1ccc(NC(=O)Cn2cnc3cc([N+](=O)[O-])ccc3c2=O)c(Cl)c1 | -0.6 | 7.3 | 115.0 | 1.6 | 0.8 | i
CN(Cc1ccccc1)C(=O)CN1CCN(S(=O)(=O)c2ccccc2F)CC1 | / | 0.5 | / | / | / | /
O=C(c1ccc(OC2CCN(Cc3ccccc3OC(F)F)CC2)cc1)N1CCCC1 | 1.6 | 2.4 | 109.9 | / | 11.4 | i
c1ccc2c(Nc3nc(N4CCOCC4)c4ccccc4n3)cccc2c1 | 91.4* | -1.3 | 105.0 | -1.2 | 47.1 | i
COC(=O)c1cnn2c3c(c(C)nc12)CCCC3 | 22.5 | 1.1 | 103.1 | 0.6 | -0.8 | +
c1ccc(-n2nnnc2SCc2cn3cccnc3n2)cc1 | 27.5 | 3.7 | 82.4 | 1.0 | 14.5 | +
CCOC(=O)c1ccc(NC(=O)c2nc[nH]c2C(=O)N(C)CCO)cc1 | / | 0.7 | / | / | / | /
Oc1ccc(C=NNC(=S)Nc2ccccc2)nc1 | / | 1.1 | / | / | / | /
Cc1cccc(NC(=O)c2cc(S(=O)(=O)N3CCCCC3)c[nH]2)c1C | 8.0 | 4.3 | 96.5 | / | 17.8 | +
COc1ccc(OCC(=O)N/N=C/c2ccc(O[C@@H]3O[C@H](CO)[C@@H](O)[C@H](O)[C@H]3O)cc2)cc1 | -6.1 | 2.0 | 108.8 | 3.4* | -3.7 | i
O=C(Cn1ccccc1=S)c1ccc(Cl)c(Cl)c1 | / | 7.7 | 110.3 | / | 9.7 | i
NC(=NC(=O)c1cccc(C(F)(F)F)c1)c1ccc(C(F)(F)F)cn1 | -0.7 | -1.8 | 105.0 | 0.8 | -4.2 | i
CCc1noc(C)c1C(=O)N(CC)CC(=O)NCc1ccc(F)cc1 | / | -3.3 | / | / | / | /
CCCC[C@@H]1CNC(=S)N1CCc1cccc2ccccc12 | 7.5 | 2.2 | 107.1 | 1.3 | 36.6 | +
Cc1nn(C2CCS(=O)(=O)C2)c(C)c1CN(C)C(=O)c1ccc(F)cc1 (stereo unspecified) | / | 0.5 | / | / | / | /
O=c1[nH][nH]c(-c2ccccc2O)c1C(C[N+](=O)[O-])c1ccc(Cl)cc1Cl (stereo unspecified) | 70.5* | 4.6 | 96.9 | 1.1 | 16.1 | i
COc1cc(/C=C2/CCC/C(=C\c3cc(O)c(OC)c(Cl)c3)C2=O)cc(Cl)c1O | 23.9* | -1.8 | 102.8 | 0.3 | 18.1 | i
CCOC(=O)N1CCC(NC(=O)CCN2C(=O)C3C4C=CC(C4)C3C2=O)CC1 (stereo unspecified) | -18.1 | 0.8 | 107.2 | 0.3 | 5.8 | /
C[C@H](CO)N1C[C@H](C)[C@@H](CN(C)Cc2ccc3c(c2)OCCN3C)OCc2cnnn2CCCC1=O | / | 1.4 | / | / | / | /
Cc1ccc(-c2nnn(CC(=O)NCC3CC3)n2)o1 | 12.4 | 3.4 | 98.1 | 0.7 | -6.6 | i
SMILES | NALP1 yeast inh | V-ATPase pH | Yeast superoxide | PERK inh | NALP3 yeast inh | Rce1 inh
CCCCNc1c(-c2ccc(SC(C)CC)c(OC)c2)nc2ccc(C)cn12 (stereo unspecified) | / | 2.8 | 86.9 | / | 25.4 | +
O=C(COC(=O)c1ccc2c(c1)OCCO2)NCc1ccc(Cl)cc1 | / | -0.4 | / | / | / | /
CCc1c(C)nc2ncnn2c1Nc1ccc(C)cc1 | 5.8 | 2.5 | 103.4 | / | 20.3 | i
CCSCc1nnc(SCC(=O)Nc2nc(C)cs2)n1C | 41.0* | / | 97.9 | 1.8 | 7.2 | i
COc1cc(/C=C2\CC/C(=C\c3cc(OC)c(O)c(OC)c3)C2=O)cc(OC)c1O | 22.0 | 1.2 | 99.8 | 0.3 | -0.7 | /
COc1ccc(OCC(=O)NS(=O)(=O)c2ccc(Cl)cc2)cc1 | 15.3 | 1.1 | 116.6 | / | 5.6 | +
CC(C)(C)c1nc2c(C#N)c(-c3ccc(Cl)cc3)ccn2n1 | 38.0* | 6.4 | 143.9 | -0.9 | 17.9 | i
O=C1CCN(Cc2ccccc2)CCN1[C@H](CSc1ccccc1)Cc1ccccc1 | 23.6 | 2.0 | 95.4 | / | 8.1 | +
O=C(CSc1ncccn1)NC(=O)NC1CCCC1 | / | 0.8 | / | / | / | /
COc1ccc(OCc2cc(C(=O)N3CCN(CC4CC4)CC3)no2)c(Cl)c1 | 28.4* | -2.5 | 76.4 | / | 17.9 | i
FC(F)(F)c1cc(Oc2ccccc2)ncc1-c1nnc(-c2ccccc2Cl)o1 | 17.9 | 1.1 | 106.0 | -0.3 | 6.2 | +
COc1ccc(/C=N/NC(=O)c2[nH]c3ccc(C)cc3c2-c2ccccc2)c(C(=O)O)c1OC | 1.1 | -0.7 | 95.9 | / | / | +
C[C@H]1COc2c(N3CCN(C)CC3)c(F)cc3c(=O)c(C(=O)O)cn1c23 | -3.2 | 9.3 | 107.6 | 2.3 | 4.2 | +
CC(C)[C@H](NC(=O)OCc1ccccc1)C(=O)OCC(=O)Nc1c(F)cccc1F | 22.7 | 1.5 | 81.3 | 0.2 | 10.1 | +
Cc1ccc(NC(=O)Cn2cnc3cc([N+](=O)[O-])ccc3c2=O)cc1 | 36.9* | 1.3 | 112.6 | 0.8 | 30.6 | i
CCCCCCCC(=O)N1CCN(c2cc3c(cc2F)c(=O)c(C(=O)O)cn3CC)CC1 | 10.8 | -0.6 | 97.5 | / | 28.8 | i
COC(=O)CC1(C(=O)OC)Nc2cc(Cl)c(Cl)cc2S(=O)(=O)N1O (stereo unspecified) | / | -1.0 | / | / | / | /
CCOC(=O)C(CCCOc1ccccc1)C(=O)OCC | 18.6 | 1.6 | 104.0 | -0.2 | 15.3 | i
c1ccc2c(Nc3ccc4c(c3)OCCO4)c3c(nc2c1)CCCC3 | 29.4* | 10.6 | 100.2 | 1.8 | 6.6 | i
CCOC(=O)c1[nH]c2ccc(OC)cc2c1NC(=O)C(C)N1CCC2(CC1)OCCO2 (stereo unspecified) | 18.4 | / | / | -0.8 | / | /
CSC(=Nc1ccccc1)N=C(SCc1ccccc1)N(C)C | / | 0.9 | / | / | / | /
COc1cc(/C=C2\CCC(C)C3=C(c4cc(OC)c(OC)c(OC)c4)C(C#N)=C(N)OC32)cc(OC)c1OC (stereo unspecified) | / | -2.4 | / | / | / | /
O=C(Nc1ccc(F)cc1)N1CCN(C(=O)C2CCCO2)CC1 (stereo unspecified) | 34.0* | -3.9 | 111.0 | / | 28.7 | i
Cn1cc(NC(=O)Nc2ccc(C(F)(F)F)cc2)c(C(F)(F)F)n1 | 13.6 | -2.4 | 93.2 | 3.9* | 3.4 | i
CSc1ncnc2c1ncn2CCCNCCCc1ccccc1 | / | -1.5 | / | / | / | /
COc1ccc(NC(=O)CSc2nnnn2C2CCCC2)cc1S(=O)(=O)N1CCOCC1 | / | 0.6 | / | / | / | /

Assay outcomes: PubChem BioAssay, several laboratories
